The list is not random: actives were taken first. Their share in the collection is about 1.9%.
N-glyco inh = blocks N-linked glycosylation in D54 reporter cells. 360,000 compounds, 0.23% hits. D54 ERlucT glycosylation luciferase reporter, 24 h; percent of 100 nM tunicamycin response. AID 588692. reporter increase, % at 12.5 µM;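 active means mean luciferase reporter signal, scaled so untreated is 0 and the glycosylation-blocking control 100, at or above a set limit in every replicate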;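 further: luciferase carries N-glycosylation sites so blocking glycosylation raises the light; 0% = median of neutral control wells and 100% = median of 100 nM tunicamycin wells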
Vif imaging = blocks HIV Vif function | 340,000 compounds, 0.35% hits | inhibition, % at 7.49 µM | HEK293T cells, Vif self-association by quenched fluorescence, imaging, 24 h; in the data active means inhibition above about 50%, passing the limit was not always enough
CaV13 FRET inh = Primary screen for inhibitors of IQ motif and Ca2+-dependent inactivation inhibitor domain binding in CACNA1D, Förster resonance energy transfer in living cells, …. HEK cells, CFP/YFP FRET ICDI-IQ, plate reader, 10 min; percent FRET-ratio fall versus neutral wells. inhibition, % at 12.3 µM. 340,000 compounds, 0.098% hits;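 active means mean replicate inhibition of at least 30% and at least 1% of replicates passing that level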;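 further: 0% = median of the neutral control wells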
ATG4B inhibitor = blocks human ATG4B protease cleavage of LC3 substrate. ATG4B cleavage of LC3-PLA2, NBD-HPC fluorescence, 1 h. inhibition, % at 8.33 µM. AID 504462. 340,000 compounds, 0.51% hits. Q9Y4P1; in the data active means inhibition above about 40%
DSG3 Ab inh = human desmoglein-3 autoantibody binding inhibition; binding (percent of control), % at 10 µM; 310,000 compounds, 0.48% hits; DSG3-coupled beads, scFv-anti-DSG3-GFP binding, flow cytometry; active compounds read low; AID 588358;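 active means binding more than 3 SD below its plate's average and above zero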;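 further: hits lower antibody fragment binding to DSG3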
Target sequence (P32926 whole entry, looked up, the tested form may be a part): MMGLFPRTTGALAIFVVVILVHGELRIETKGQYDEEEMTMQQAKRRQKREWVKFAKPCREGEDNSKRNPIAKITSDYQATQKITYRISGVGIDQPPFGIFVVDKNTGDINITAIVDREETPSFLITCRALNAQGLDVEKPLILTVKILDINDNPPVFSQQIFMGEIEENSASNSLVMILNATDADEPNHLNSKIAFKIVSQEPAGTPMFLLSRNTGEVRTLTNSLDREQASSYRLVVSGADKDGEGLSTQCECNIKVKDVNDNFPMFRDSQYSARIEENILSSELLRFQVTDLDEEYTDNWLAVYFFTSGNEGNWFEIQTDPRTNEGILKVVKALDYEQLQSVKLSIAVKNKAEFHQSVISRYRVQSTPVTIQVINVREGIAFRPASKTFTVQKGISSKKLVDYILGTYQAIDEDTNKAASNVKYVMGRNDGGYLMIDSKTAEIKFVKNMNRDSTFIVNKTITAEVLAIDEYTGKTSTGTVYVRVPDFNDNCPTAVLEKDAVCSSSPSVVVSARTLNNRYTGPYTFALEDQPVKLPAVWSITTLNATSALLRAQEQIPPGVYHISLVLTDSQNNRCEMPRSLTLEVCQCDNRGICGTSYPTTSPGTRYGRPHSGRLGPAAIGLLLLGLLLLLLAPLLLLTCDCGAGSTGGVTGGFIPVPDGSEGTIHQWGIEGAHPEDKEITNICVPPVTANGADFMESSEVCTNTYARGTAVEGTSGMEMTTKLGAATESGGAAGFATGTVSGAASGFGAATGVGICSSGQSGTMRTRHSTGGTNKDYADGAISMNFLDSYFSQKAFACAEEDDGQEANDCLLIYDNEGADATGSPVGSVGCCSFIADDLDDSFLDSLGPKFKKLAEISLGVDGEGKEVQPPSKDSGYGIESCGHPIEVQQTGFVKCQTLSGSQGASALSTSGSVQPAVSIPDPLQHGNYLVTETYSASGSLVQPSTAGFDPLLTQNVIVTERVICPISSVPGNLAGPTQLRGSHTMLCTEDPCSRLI
NSD2 HMT inh = inhibitors of human histone methyltransferase NSD2; O96028; NSD2 peptide methylation, AlphaScreen, 120 min; inhibition, % at 12.5 µM; 310,000 compounds, 0.54% hits; in the data active means inhibition above about 50%
AlphaScreen art = AlphaScreen assay artifact in NSD2 counter-screen | AC35, µM (top dose mostly 10 µM), without a hit: at the highest dose activity change, negative = signal loss | shares compounds with NSD2 HMT inh | AlphaScreen artifact counterscreen, preloaded methylated H4 peptide | 1,500 compounds, 9.4% hits; call rule not given here
* = called active by the depositor; ? = inconclusive; / = no result given; + = active, no number.

SMILES	N-glyco inh	Vif imaging	CaV13 FRET inh	ATG4B inhibitor	DSG3 Ab inh	NSD2 HMT inh	AlphaScreen art
O=C(CCl)Oc1ccc2occ(C(=O)c3cccs3)c2c1	5	/	/	-2	102	/	/
COc1ccc(Cc2ccccc2C(=O)O)cc1	2	7	-7	0	/	50*	1%
COc1cccc(C2=Nc3cccc4cccc(c34)N2)c1	2	6	-3	-16	98	4	/
c1coc(-c2nc(-c3ccco3)c(-c3ccco3)nc2-c2ccco2)c1	9	/	-2	39	88	149*	-6%
O=C(N/N=C/c1cc2c(cc1[N+](=O)[O-])OCO2)c1ccccn1	1	-5	-7	7	74	53*	-4%
C[N+](C)(C)CCC(=O)N1C/C(=C/c2ccccc2)C(=O)/C(=C\c2ccccc2)C1	-10	9	-4	16	95	50*	-4%
CNCCOc1ccccc1-c1ccccc1	0	/	-3	0	91	76*	-5%
CCOc1ccc(C2NC(=O)C(C#N)=C(S)N2c2ccc(OC)cc2)cc1OC (stereo not drawn)	-1	20	/	-7	80	15	/
O=C(CNc1cccc(Cl)c1)NNC(=S)NCc1ccccc1	4	-2	-6	-6	/	2	/
CCCCc1ccc(NC(=O)CSc2nc(=O)n(CCN(CC)CC)c3c2CCCC3)cc1	-9	-2	-6	-18	112	66*	-3%
Cc1cc(C(=O)NN)c(C)o1	-1	-8	-6	-1	105	8	/
CCOC(=O)C1=C(c2ccccc2)NC(SCC(=O)Nc2ccc(C)cc2)=C(C#N)C1c1ccco1 (stereo not drawn)	-10	-8	-7	7	101	-1	/
CCOc1cc(N2CCOCC2)c(OCC)cc1NC(=O)c1cnccn1	2	-4	-9	-23	/	64*	-7%
CCc1nc2ccc(C)cc2c(C(=O)NC2CCCCC2C)c1C (stereo not drawn)	0	-4	-6	-18	102	75*	-2%
CCOc1ccc(NC(=O)CN(c2cccc(C(F)(F)F)c2)S(C)(=O)=O)cc1	0	?	-4	-3	97	113*	0%
COc1cc(/C=C/c2nc3ccccc3c(=O)[nH]2)cc(Cl)c1O	2	10	-8	8	98	82*	-6%
CCC(/C=C1\Sc2ccc(OC)cc2N1CC)=C\c1sc2ccc(OC)cc2[n+]1CCCS(=O)(=O)[O-]	-4	0	-4	-10	96	11	/
O=C(OC(C(=O)NC1CCCCC1)c1ccccn1)c1cccs1 (stereo not drawn)	/	/	-6	-5	105	114*	-2%
O=C(O)CCCN1C(=O)/C(=C\C(Cl)=C\c2ccccc2)SC1=S	18	-8	-21	17	101	5	/
O=c1c2cc(F)ccc2sn1-c1ccccc1Cl	0	-4	-4	/	/	/	/
O=C(NCCc1ccc(Cl)cc1)Nc1ccc(Cl)cc1	2	11	-16	4	104	-7	/
Nc1nc(-c2ccco2)c(-c2ccco2)s1	0	3	-8	4	94	4	/
NC(=O)CC(NC(=O)Cc1cccc2ccccc12)c1ccc(NC2CC3CCC2C3)c([N+](=O)[O-])c1 (stereo not drawn)	-3	-22	-11	-5	101	/	/
O=C(CC1C(=O)N(c2ccccc2)C(=S)N1c1ccccc1)c1ccc(Br)cc1 (stereo not drawn)	-5	-1	4	-3	84	50*	2%
Cn1ncc(Cl)c1C(=O)Nc1cc(C(F)(F)F)ccc1F	3	13	-6	-2	/	127*	1%
SMILES	N-glyco inh	Vif imaging	CaV13 FRET inh	ATG4B inhibitor	DSG3 Ab inh	NSD2 HMT inh	AlphaScreen art
O=C(O)c1c2c(nc3ccccc13)/C(=C/c1ccc(O)cc1)CC2	-18	6	-20	6	103	83*	-20%
CCN(Cc1ccc2c(c1)OCO2)C(=O)CSc1ncnc2sccc12	0	8	-6	3	100	2	/
O=C(Nc1ccccc1N1CCCCC1)c1ccc(Cl)cc1	0	1	-3	6	107	-3	/
COC(=O)C1SCC2C(=O)N(Cc3ccc(F)cc3)CC(=O)N21 (stereo not drawn)	0	-10	-3	-6	86	-3	/
COCCOC(=O)C1=C(C)NC(C)=C(C(=O)OC(C)C)C1c1cccc([N+](=O)[O-])c1 (stereo not drawn)	5	-7	-5	-7	98	75*	-3%
CC(NC(=O)Cc1ccccc1)c1ccccc1 (stereo not drawn)	0	11	-21	-2	104	-3	/
Cc1nn(CC(=O)Nc2nnc(C(C)C)s2)c(=O)c2ccccc12	0	-3	-3	-7	103	59*	-1%
Cc1cc(=O)n(-c2ccc3ccccc3n2)[nH]1	-4	3	-3	-1	101	86*	-5%
N#Cc1c(SCC(=O)OCc2ccccc2)nsc1SCC(=O)OCc1ccccc1	1	4	-8	-1	96	126*	-4%
CCN(Cc1ccccc1)Cc1c(C)[nH]c2c(C)c(C)ccc2c1=O	5	8	-6	-3	104	56*	-6%
N#Cc1cccc(-n2cc(COC(=O)NCCc3ccccc3)nn2)c1	/	/	/	/	/	0	/
CN1CCN(c2ccc(S(=O)(=O)N3CCOCC3)cc2NC(=O)COc2ccc(F)cc2Cl)CC1	-3	-1	-6	-1	110	185*	-1%
CCN(CC)CCCNC(=O)C1CCN(C(=O)c2oc3cc4sc(N(C)C)nc4cc3c2C)CC1	-2	-6	-3	5	107	57*	0%
Cc1ccc(-c2cc3nc(-c4ccccc4)cc(NCCCO)n3n2)cc1	4	7	-5	/	95	4	/
O=C(O)CC(C(=O)O)N1C(=O)/C(=C/C=C/c2ccco2)SC1=S (stereo not drawn)	2	8	-5	31	77	+	-20%
CCc1ccc(C(O)c2ncc(-c3ccc4ccccc4c3)[nH]2)cc1 (stereo not drawn)	0	2	-10	/	/	4	/
COc1ccc(CC2=CC(=O)c3ccccc3C2=O)cc1	24	40	-4	0	105	55*	-4%
CCN1CCN(c2ncnc3scc(-c4ccc(OC)cc4)c23)CC1	-7	/	-3	-5	95	64*	-4%
Cc1csc(NC(=O)CSc2nc(C)cs2)n1	0	/	/	-1	100	5	/
Oc1cccc2c(NC(=S)Nc3ccc(OC(F)F)cc3)cccc12	-7	1	-8	-20	96	92*	-6%
Cc1nnc(N/N=C\c2ccc(-c3cccc(C(=O)O)c3)o2)n1N	6	5	-5	-8	103	95*	4%
O=C(NNc1cc(N2CCCC2)nc(N2CCCC2)n1)c1ccc([N+](=O)[O-])cc1	2	5	64*	1	99	89*	-2%
CCCCN(CC)CCNC(=O)c1cc2c(-c3ccccc3F)nn(C)c2s1	-2	8	-2	-4	111	86*	-4%

Source: PubChem
